Measured values reported in PubChem BioAssay (NCATS).
Several values for one entry are separate records, joined by “and”; a condition that tells them apart may be missing. Equal values may be shown once. Inconclusive results are not listed. Activity calls are given as the source filed them. The call rests on the fitted dose curve; in most records, active means well fitted curve in the direction sought with a large enough effect; inconclusive means small, poorly fitted or top-dose-only effect, or another doubt; inactive means no such curve, though single readings can be large; an effect the other way counts as inactive or inconclusive.

How the values were obtained:
[1] = molecular target: Cellular tumor antigen p53 (Homo sapiens) (UniProt P04637); test: Primary qHTS for small molecule compounds that upregulate eGFP-tagged delta133p53alpha (in N-terminal) cells. (AID 2060322); conditions: NCI-H358 eGFP-delta133p53alpha fluorescence, 24 h; activation: active compounds read high; further: nearly all actives have a fitted effect of over 75% in size;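 on activation: 0% = DMSO vehicle and 100% = reference activator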
Sequence of Cellular tumor antigen p53 (Homo sapiens) (P04637 whole entry, looked up): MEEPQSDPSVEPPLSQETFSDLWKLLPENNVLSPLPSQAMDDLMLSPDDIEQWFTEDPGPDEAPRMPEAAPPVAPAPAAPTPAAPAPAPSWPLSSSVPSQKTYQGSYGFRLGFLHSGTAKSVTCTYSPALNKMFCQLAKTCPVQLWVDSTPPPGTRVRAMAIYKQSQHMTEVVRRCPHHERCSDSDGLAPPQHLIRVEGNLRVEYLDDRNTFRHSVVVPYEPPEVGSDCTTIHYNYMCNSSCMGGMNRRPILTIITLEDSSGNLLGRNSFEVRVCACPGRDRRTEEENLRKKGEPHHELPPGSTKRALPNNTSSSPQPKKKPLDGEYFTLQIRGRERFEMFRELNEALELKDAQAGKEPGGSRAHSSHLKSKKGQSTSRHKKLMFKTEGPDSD
Procedure, shortened: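 NCI-H358 cells pre-induced 24 h with 10 ng/ml doxycycline to express N-terminal eGFP-delta133p53alpha, then dosed 24 h at 37C without doxycycline; fixed, Hoechst-stained, GFP intensity by laser scanning cytometry, normalized to DMSO (0%) and 57.5 uM 5-azacytidine (100%).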

[2] = BET inhibitor-based combinations targeting novel dependencies in MECOM-rearranged (r) AML: SET-2 cell line (AID 2202231); conditions: SET-2 AML cells viability, CellTiter-Glo luminescence, 48 h; viability: active compounds read low, concentration not given here; further: nearly all actives have a fitted effect of over 35% in size;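 on viability: plate controls were DMSO treated cells for no effect and wells without cells for full effect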
Procedure, shortened: (§1)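 Luminescent ATP readout (CellTiter-Glo) after 48 hr drug exposure gives viability. Curves span 11 concentrations and are normalized to DMSO and empty wells. Activity is reported as area under the curve and its Z-transform within each cell line.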

[3] = BET inhibitor-based combinations targeting novel dependencies in MECOM-rearranged (r) AML: OCI-AML3 cell line (AID 2202232); conditions: CellTiter-Glo luminescence, 48 h; Potency: OCI-AML3 viability; series mostly up to 46 µM; further: nearly all actives have a fitted effect of over 35% in size
Procedure, shortened: as §1

[4] = BET inhibitor-based combinations targeting novel dependencies in MECOM-rearranged (r) AML: HNT-34 cell line (AID 2202234); conditions: HNT-34 AML viability, CellTiter-Glo luminescence, 48 h; series mostly up to 46 µM; further: nearly all actives have a fitted effect of over 35% in size
Procedure, shortened: (§2)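 Luminescent ATP readout (CellTiter-Glo, 15 min at room temperature) after 48 hr drug exposure gave viability. Dose-response curves, normalized to DMSO and empty-well controls, were summarized as area under the curve and its mean-centred Z-score.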

[5] = BET inhibitor-based combinations targeting novel dependencies in MECOM-rearranged (r) AML: UCSD-AML1 cell line (AID 2202235); conditions: UCSD-AML1 AML cells viability, CellTiter-Glo, 48 h; series mostly up to 46 µM; further: nearly all actives have a fitted effect of over 40% in size
Procedure, shortened: as §2

[6] = BET inhibitor-based combinations targeting novel dependencies in MECOM-rearranged (r) AML: MV-4-11 cell line (AID 2202233); conditions: MV-4-11 AML viability, CellTiter-Glo luminescence, 48 h; series mostly up to 46 µM; further: nearly all actives have a fitted effect of over 45% in size
Procedure, shortened: as §2

[7] = BET inhibitor-based combinations targeting novel dependencies in MECOM-rearranged (r) AML: AML-191 cell line (AID 2202236; further: nearly all actives have a fitted effect of over 35% in size); conditions: AML-191 viability, CellTiter-Glo luminescence, 48 h; series mostly up to 46 µM
Procedure, shortened: as §1

[8] = BET inhibitor-based combinations targeting novel dependencies in MECOM-rearranged (r) AML: AML-194 cell line (AID 2202237; further: nearly all actives have a fitted effect of over 40% in size); conditions: AML-194 (MECOM-r AML) viability, CellTiter-Glo, 48 h; series mostly up to 46 µM
Procedure, shortened: as §1
Potency means the concentration at half of the fitted maximal effect.

CC(C)c1ccc2oc3nc(N)c(C(=O)O)cc3c(=O)c2c1
inactive: activation [1] 16.6% and 7.34% | viability [2] 106% | Potency [5]
active: Potency [3] 14800 nM | Potency [4] 14800 nM

CN(CCOc1ccc(CC2SC(=O)NC2=O)cc1)c1ccccn1 (stereo not drawn)
inactive: activation [1] 6.69% and 5.38% | viability [2] 102% | Potency [3] | Potency [6] | Potency [5] | Potency [7] | Potency [8]

O=C(O)CSCC(=O)NC1CCSC1=O (stereo not drawn)
inactive: activation [1] -13.1% and -8.37% | viability [2] 95.2% | Potency [3] | Potency [4] | Potency [5] | Potency [7] | Potency [8]

CN1CCCN=C1/C=C/c1cccs1
active: Potency [5] 2950 nM
inactive: activation [1] -2.82% | viability [2] 73.8% | Potency [3] | Potency [6] | Potency [8]

CC1=C(C)C(=O)C(C(CCCCCC(=O)O)c2ccccc2)=C(C)C1=O (stereo not drawn)
inactive: activation [1] -10.7% and 34% | viability [2] 93.3% | Potency [3] | Potency [6] | Potency [5] | Potency [7] | Potency [8]

Cc1cccc(-c2nn(C(=S)Nc3ccccc3)cc2-c2ccnc3ccccc23)n1
inactive: activation [1] 44.1% | viability [2] 97.5% | Potency [3] | Potency [6] | Potency [5] | Potency [7] | Potency [8]

C[C@H]1C[C@@H]2[C@H]([C@@H](O)C[C@@]3(C)[C@H]2CC[C@]3(O)C(=O)CO)[C@@]2(C)C=CC(=O)C=C12
inactive: activation [1] 5.86% | viability [2] 114% | Potency [3] | Potency [6] | Potency [5]
active: Potency [7] 263 nM | Potency [8] 209 nM

c1coc(CNc2ncnc3nc[nH]c23)c1
inactive: activation [1] -14.3% | viability [2] 107% | Potency [3] | Potency [6] | Potency [5] | Potency [8]

COC(=O)[C@H](c1ccccc1Cl)N1CCc2sccc2C1
inactive: activation [1] 12.2% | viability [2] 110% | Potency [3] | Potency [4] | Potency [5] | Potency [7]

CCCc1nc(C(C)(C)O)c(C(=O)O)n1Cc1ccc(-c2ccccc2-c2nn[nH]n2)cc1
inactive: activation [1] -5.2% | viability [2] 116% | Potency [3] | Potency [6] | Potency [5] | Potency [7] | Potency [8]

COc1ccc(C=Cc2cc(OC)c(OC)c(OC)c2)cc1NC(=O)[C@H](N)CO
active: Potency [2] 263 nM | Potency [3] 296 nM | Potency [6] 296 nM | Potency [7] 332 nM
inactive: activation [1] 7.98%

Cn1c(=O)c(F)c(Nc2ccc(I)cc2F)c2c(=O)n(C[C@@H](O)CO)cnc21
active: Potency [2] 16600 nM | Potency [3] 5.9 nM | Potency [4] 83.3 nM | Potency [5] 1320 nM
inactive: activation [1] 15.6%

Cn1c(=O)c(Oc2ccc(F)cc2F)cc2cnc(NC3CCOCC3)nc21
inactive: activation [1] -33.7% | viability [2] 115% | Potency [3] | Potency [4] | Potency [5] | Potency [7] | Potency [8]

COc1ccc(-c2oc3c(CC=C(C)C)c(O)cc(O)c3c(=O)c2O)cc1
inactive: activation [1] -9.57% | viability [2] 97% | Potency [3] | Potency [4] | Potency [5] | Potency [7] | Potency [8]

COc1cc(OC)c(C(=O)CCCN2CCCC2)c(OC)c1
inactive: activation [1] -15.1% and 2.07% | viability [2] 98% | Potency [3] | Potency [6] | Potency [7] | Potency [8]

NC(N)=NC(N)=NCCc1ccccc1
active: Potency [2] 13200 nM | Potency [3] 16600 nM
inactive: activation [1] -18.4% and -5.97% | Potency [4] | Potency [5] | Potency [7] | Potency [8]

COc1cccc2c1C(=O)c1c(O)c3c(c(O)c1C2=O)C[C@@](O)(C(=O)CO)C[C@@H]3O[C@H]1C[C@H](N)[C@H](O)[C@H](C)O1
active: Potency [1] 12300 nM | Potency [2] 833 nM | Potency [3] 46.8 nM | Potency [6] 37.2 nM | Potency [5] 93.4 nM | Potency [7] 186 nM | Potency [8] 186 nM

CN(C(Cc1ccc(OS(=O)(=O)c2cccc3cnccc23)cc1)C(=O)N1CCN(c2ccccc2)CC1)S(=O)(=O)c1cccc2cnccc12 (stereo not drawn)
active: Potency [6] 7420 nM | Potency [7] 9340 nM
inactive: activation [1] 8.08% | viability [2] 92.1% | Potency [3]

O=C(CCCCCCC(=O)Nc1cccnc1)NO
active: Potency [2] 5250 nM | Potency [3] 5900 nM | Potency [4] 4680 nM | Potency [5] 7420 nM | Potency [7] 3320 nM | Potency [8] 8330 nM
inactive: activation [1] 50.9%

COc1cc(C[C@@H](CO)[C@H](CO)Cc2ccc(O)c(OC)c2)ccc1O
inactive: activation [1] -3.34% | viability [2] 120% | Potency [3] | Potency [6] | Potency [5] | Potency [7] | Potency [8]
